Compound activity deposited in PubChem by Columbia University Molecular Screening Center.
VCAM1 pot = potentiators of TNFa-induced VCAM1 expression, primary screen, imaging, HUVEC, TNFa stimulus, immunofluorescence | HUVEC TNFa-stimulated VCAM-1 immunofluorescence, high-content imaging; scaled per plate to unstimulated/TNFa-only wells | activation, % at 2 µM | hit rate 0.19% among 93,000;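 active = activation above the screen mean plus 3 SD, with well images confirming the hit on visual review, cut at about 28% in these data, passing the limit was not always enough; inconclusive = activation above that limit but images do not confirm it; inactive = activation not above that limit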;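 also: signal is the number of cytoplasmic VCAM-1 stained grains per positive cell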
VCAM1 pot confirm = potentiators of TNFa-induced VCAM1 expression, confirmation, imaging, HUVEC, triplicate retest | shares compounds with VCAM1 pot | 230 tested, under 10 active | HUVEC TNFa-stimulated VCAM-1 immunofluorescence imaging | AID 1034, 2008 | activation, % at 2 µM;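 active = activation above 30% in triplicate retests at 2 µM, then confirmed by visual review of the well images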;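 also: scaled per plate between unstimulated and TNFa-stimulated DMSO control wells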
An asterisk follows results filed as active; ? = inconclusive. The entries come from a sample that favours hits as a whole.

SMILES	VCAM1 pot	others
N#Cc1ccc(C(=O)Nc2ccc(S(=O)(=O)NC3=NCCCCC3)cc2)cc1	-25.3
CCOc1ccc(S(=O)(=O)NCCC(=O)NCc2ccco2)cc1	1.2
Cc1nnc(SCC(=O)Nc2ccc(Cl)cn2)[nH]c1=O	4.6
COC(=O)C1=C(CSc2nc3c(cc2C#N)CN(C)CC3)OC(N)=C(C#N)C1c1ccc(F)cc1 (stereo not drawn)	4.6
O=C(C1CCCN(S(=O)(=O)Cc2ccccc2)C1)N1CCCCC1 (stereo not drawn)	9.9
NC(=O)C1CCN(C(=O)CSc2nc3ccccc3o2)CC1	2.8
Nn1c(SCC(=O)Nc2ccc(Oc3ccccc3)cc2)nnc1C1CC1	3.7
COc1ccc(-n2ccnc2SCC(=O)Nc2ccccc2)cc1	80.8*	VCAM1 pot confirm=-11.6
Brc1ccc(-c2nc(N/N=C/c3cccnc3)c3ccccc3n2)cc1	-41.0
CCOC(=O)CC(=O)CSc1nc2c(C)c(C)ccc2cc1C	51.3*	VCAM1 pot confirm=-9.7
O=C(CSC1CC(=O)N(CC(c2ccccc2)c2ccccc2)C1=O)Nc1ccc(Cl)cc1 (stereo not drawn)	-8.4
COc1ccc2oc(=O)c(C(=O)N3CCN(c4ccccc4)CC3)cc2c1	83.3*	VCAM1 pot confirm=-8.6
CCOC(=O)c1c(-c2cccs2)csc1NC(=O)CCCC(=O)O	7.9
COc1ccc(C2=NOC3(CC(=O)N(c4ccc(F)cc4)C3=O)C2)c(OC)c1 (stereo not drawn)	-4.4
COc1cccc(C2C3CN(C)CC=C3C(C#N)=C(N)C2(C#N)C#N)c1OC (stereo not drawn)	14.0
CCOc1ccc(C(F)(F)F)cc1NC(=O)c1ccc(OC)c([N+](=O)[O-])c1	-9.6
CC(C)CC(=O)NCC(C)NC(=O)CC(C)C (stereo not drawn)	3.8
C=CCNC(=O)CC(=O)N/N=C/c1ccccc1F	0.4
Cn1c(SCC(=O)NCc2ccc(F)cc2)nc2ccccc21	49.9*	VCAM1 pot confirm=-2.1
COc1ccc(OC)c(NS(=O)(=O)c2ccc3c(c2)n(C)c(=O)n3C)c1	-18.9
CCCn1c(SCC(=O)Nc2sc(C)c(C)c2C(=O)OCC)nc2c1c(=O)n(C)c(=O)n2C	31.0*	VCAM1 pot confirm=-12.3
CC(=O)N(C)c1ccc(OCC(O)COc2ccc(N(C)C(C)=O)cc2)cc1	17.2
Nc1nc(COc2ccc3ccccc3c2)cs1	13.1
O=C(c1ccc(-c2ccccc2)cc1)N1CCN(c2ncccn2)CC1	?	VCAM1 pot confirm=-4.3
CCCCCC1CC(CC(C)C(=O)Nc2nncs2)C(=O)O1 (stereo not drawn)	6.4
SMILES	VCAM1 pot	others
O=C(NCc1ccco1)C1CCCN1C(=O)NCc1ccccc1 (stereo not drawn)	0.7
Nc1c(C(=O)NCCN2CCOCC2)c2nc3ccccc3nc2n1CCc1ccccc1F	3.1
COc1ccc(-c2c3c(nc4sc5c(Cl)nc(C)nc5c24)CCC3)cc1	1.5
COC(=O)c1c(NC(=O)CSc2nnc(-c3cccnc3)n2Cc2ccco2)sc(C)c1C	6.6
Cc1nc(CS(=O)(=O)c2ccccc2)cc(N2CCOCC2)n1	-3.0
O=C(Nc1nc2ccccc2[nH]1)C1CC(=O)N(c2ccc3c(c2)OCCO3)C1 (stereo not drawn)	-4.6
CCOC(=O)Cn1c(C)nc2ccccc21	-6.1
CC(C)(C)C(=O)Nc1nnc(SCC(=O)NCc2cccs2)s1	-3.2
O=C(NCc1ccco1)C1CCN(C(=O)Cc2ccccc2)CC1	-35.6
CCOC(=O)c1cccc(NC(=O)C(C)N2C(=O)c3ccccc3C2=O)c1 (stereo not drawn)	36.2*	VCAM1 pot confirm=-14.7
Cc1cc(S(=O)(=O)N2CCCC2)ccc1OCC(=O)NCc1ccco1	7.6
CSc1nnc(-c2ccc(NC(=O)CCc3ccccc3)cc2)n1C	?	VCAM1 pot confirm=-5.2
COC(=O)CSC1=C(C#N)C(c2ccc(F)cc2)CC(=O)N1 (stereo not drawn)	32.3*	VCAM1 pot confirm=-16.9
CCOc1ccccc1N(CC(=O)N1CCCCCC1)S(C)(=O)=O	2.3
Cc1ccc(S(=O)(=O)CC(=O)Nc2ccc(S(=O)(=O)Nc3onc(C)c3C)cc2)cc1	13.9
COC(=O)c1cc(C(=O)OC)n(Cc2ccc(Br)cc2)n1	6.4
COc1ccccc1C(=O)Nc1ccc(S(=O)(=O)Nc2cc(C)on2)cc1	4.2
CCOC(=O)Cc1cc(-c2ccc(O)cc2)nc2ccc3ccccc3c12	-36.8
COc1ccc(N2CCN(C(=O)CN(c3ccccc3)S(C)(=O)=O)CC2)cc1	3.1
CCc1nnc(NC(=O)c2ccc3c(c2)C(=O)N(CC(C)C)C3=O)s1	-14.3
COC(=O)C(NC(=O)c1ccco1)(Nc1cc(C)ccn1)C(F)(F)F (stereo not drawn)	-4.0
CCCC(C)C(=O)Nc1ccncc1 (stereo not drawn)	32.0
Nc1sccc1C(=O)c1ccccc1	65.6*	VCAM1 pot confirm=-8.4
CCOC(=O)c1cnn(-c2nc(-c3ccc(C)cc3)cs2)c1C(F)(F)F	-96.3
N#Cc1ccc(-n2c(-c3ccccc3)nnc2-c2ccccc2)cc1C#N	52.5*	VCAM1 pot confirm=-10.8
SMILES	VCAM1 pot	others
CCOCC(=O)Nc1ccc(S(=O)(=O)N2CCOCC2)cc1	21.3
O=C(COc1ccc(Br)cc1)Nc1ccc(-c2nnc(-c3ccco3)o2)cc1	-2.2
CC(=NCCCNC1CCCCC1)C1=C(O)CC(C)(C)CC1=O	?	VCAM1 pot confirm=-7.8
CC(C)(CO)NC(=O)CCCOc1ccc(Cl)cc1Cl	-93.4
CN1CCN(c2ncnc3c2sc2nc(N4CCOCC4)c4c(c23)CCC4)CC1	-26.2
CC(C)(C)c1ccc(-c2nnc(SCCC#N)n2C2CCCC2)cc1	4.6
O=C(Nc1ccc(-c2cc3ccccc3oc2=O)c(Cl)c1)c1cccnc1	-8.2
O=C(Cc1ccccc1)Nc1ccc2oc(-c3cccnc3)nc2c1	1.8
Cc1cc(C)c(C(N)=O)c(Nc2cccc3ccccc23)n1	-0.9
CCN(CC)c1ccc(-c2nn3c(-c4n[nH]c5c4CCC5)nnc3s2)cc1	-47.5
Cc1cc(=O)oc(C)c1C(=O)NCCCN1CCN(c2ccc(F)cc2)CC1	6.4
COc1ccccc1N(CC(=O)Nc1cccnc1)S(=O)(=O)c1ccccc1	8.0
CC(NC(=O)C1CCCN(C(=O)N(C)C)C1)c1ccccc1 (stereo not drawn)	65.9*	VCAM1 pot confirm=-36.0
O=C(c1ccc(Cl)cc1)N1CCCOC1	-99.9
CCCCCCOC(=O)c1ccccc1NC(=O)/C=C/C(=O)O	1.0
COc1ccc(-c2nc(CC(=O)O)cs2)cc1OC	5.7
CCNc1nc(NCc2ccccc2)nc(Oc2ccc(=O)[nH]n2)n1	-4.2
